PubChem BioAssay AID1159580 (chemical genetic matrix, 2015)
Several values for one entry are separate records, joined by “and”; a condition that tells them apart may be missing. Identical values can stand only once. The campaign covered roughly 5,500 compounds. About 2,000 (36%) were called active. Another 18% or so got no clear call; they are omitted. Rule as the data show it: active = normalized growth mostly below about 0.91 (no sharp cut-off); inconclusive = no clear call, values can overlap the other calls; inactive = mostly above about 0.92. Some of the results follow.

Experiment: chemical genetic growth profiling, strain panel (AID 1159580);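 also: tested at 20 µM; growth read once vehicle control cultures reached saturation at 30 °C; 1 = growth at the plate median or of vehicle wells; lower values mean less growth of the strain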
Details: S. cerevisiae deletion strains, growth OD

Measured: normalized growth

COP(=O)(OC)OC=C(Cl)Cl
inactive: locus YAL013W, strain DEP1, hits give low values 0.997 | locus YAL021C, strain ccr4, hits give low values 0.988 | locus YAL026C, strain drs2, hits give low values 0.993 | locus YAL030W, strain snc1, hits give low values 1 | locus YBL061C, strain skt5, hits give low values 0.984 | locus YBR009C, strain hhf1, hits give low values 0.991 | locus YBR021W, strain FUR4, hits give low values 1.05 | locus YBR023C, strain chs3, hits give low values 0.995 | locus YBR171W, strain sec66, hits give low values 1.01 | locus YBR229C, strain ROT2, hits give low values 0.965 | locus YBR231C, strain swc5, hits give low values 0.999 | locus YBR279W, strain paf1, hits give low values 0.992 | locus YCL011C, strain gbp2, hits give low values 0.994 | locus YCL016C, strain dcc1, hits give low values 1.01 | locus YCL029C, strain bik1, hits give low values 0.98 | locus YCL061C, strain MRC1, hits give low values 0.991 | locus YCL069W, strain vba3, hits give low values 1 | locus YCR088W, strain abp1, hits give low values 1 | locus YDL005C, strain med2, hits give low values 0.997 | locus YDL035C, strain GPR1, hits give low values 0.977 | locus YDL040C, strain nat1, hits give low values 0.989 | locus YDL074C, strain BRE1, hits give low values 0.957 | locus YDL101C, strain DUN1, hits give low values 0.964 | locus YDL134C, strain PPH21, hits give low values 0.983 | locus YDL185W, strain tfp1, hits give low values 0.947 | locus YDL192W, strain arf1, hits give low values 0.983 | locus YDR001C, strain nth1, hits give low values 0.998 | locus YDR069C, strain doa4, hits give low values 0.975 | locus YDR101C, strain arx1, hits give low values 0.986 | locus YDR137W, strain rgp1, hits give low values 0.982 | locus YDR150W, strain NUM1, hits give low values 0.985 | locus YDR159W, strain sac3, hits give low values 0.965 | locus YDR162C, strain NBP2, hits give low values 0.981 | locus YDR195W, strain ref2 0.933 | locus YDR297W, strain sur2, hits give low values 0.99 | locus YDR318W, strain mcm21, hits give low values 0.983 | locus YDR334W, strain swr1, hits give low values 1.01 | locus YDR335W, strain msn5, hits give low values 0.995 | locus YDR388W, hits give low values 0.995 | locus YDR392W, strain spt3, hits give low values 1 | locus YDR502C, strain sam2, hits give low values 0.993 | locus YEL003W, strain gim4, hits give low values 0.991 | locus YEL037C, strain rad23, hits give low values 0.986 | locus YEL061C, strain CIN8 (second series), hits give low values 0.984 | locus YEL061C, strain CIN8, hits give low values 0.989 | locus YER015W, strain faa2, hits give low values 0.982 | locus YER016W, strain bim1, hits give low values 0.99 | locus YER110C, hits give low values 0.969 | locus YER111C, strain swi4, hits give low values 0.989 | locus YER155C, strain BEM2 (second series), hits give low values 0.998 | locus YER155C, strain BEM2, hits give low values 0.991 | locus YER167W, strain BCK2, hits give low values 0.988 | locus YFR010W, strain ubp6, hits give low values 0.994 | locus YGL078C, strain dbp3, hits give low values 0.986 | locus YGL086W, strain mad1, hits give low values 0.994 | locus YGL167C, strain pmr1, hits give low values 0.994 | locus YGL173C, strain kem1, hits give low values 0.986 | locus YGL227W, strain vid30, hits give low values 0.991 | locus YGL240W, strain doc1, hits give low values 0.978 | locus YGL248W, strain PDE1, hits give low values 0.982 | locus YGL253W, strain hxk2, hits give low values 0.998 | locus YGR078C, strain PAC10, hits give low values 0.989 | locus YGR135W, strain pre9, hits give low values 0.993 | locus YGR229C, strain SMI1, hits give low values 1.01 | locus YGR252W, strain gcn5, hits give low values 0.998 | locus YHR013C, strain ard1, hits give low values 0.974 | locus YHR027C, strain rpn1, hits give low values 1.01 | locus YHR030C, strain SLT2, hits give low values 1.01 and 1.02 | locus YHR079C, strain IRE1 (second series), hits give low values 0.982 | locus YHR079C, strain IRE1, hits give low values 1.05 | locus YHR094C, strain hxt1, hits give low values 0.993 | locus YHR129C, strain ARP1, hits give low values 0.976 | locus YHR142W, strain chs7, hits give low values 0.989 | locus YHR200W, strain rpn10, hits give low values 0.989 | locus YIL066C, strain RNR3, hits give low values 1 | locus YIL073C, strain SPO22, hits give low values 1.06 | locus YIL125W, strain kgd1, hits give low values 0.98 | locus YIR030C, strain dcg1, hits give low values 0.988 | locus YJL092W, strain hpr5, hits give low values 1 | locus YJL095W, strain BCK1 (second series), hits give low values 0.996 | locus YJL095W, strain BCK1, hits give low values 1.01 and 1.03 | locus YJL115W, strain asf1, hits give low values 0.998 | locus YJL129C, strain trk1, hits give low values 1.01 | locus YJL134W, strain LCB3, hits give low values 1 | locus YJL154C, strain vps35, hits give low values 0.997 | locus YJL164C, strain tpk1, hits give low values 0.992 | locus YJL166W, strain qcr8, hits give low values 0.992 | locus YJL168C, strain set2, hits give low values 0.981 | locus YJL187C, strain SWE1 (second series), hits give low values 0.976 | locus YJL187C, strain SWE1, hits give low values 1 | locus YJR043C, strain POL32, hits give low values 0.988 | locus YJR066W, strain TOR1, hits give low values 0.981
